Screens deposited in PubChem by The Scripps Research Institute Molecular Screening Center.
hcDAF12 agonist: H. contortus DAF-12 nuclear receptor activators, primary screen, cell-based, luminescence, HEK293, lit1-tk-luc reporter | HEK293 hcDAF-12 lit1-tk-luc reporter; 0% DMSO, 100% Δ7-dafachronic acid | activation, % at 6.8 µM | actives 1.4% (n = 370,000) | AID 652067, 2013;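 active = activation above the mean of all tested compounds plus 3 SD, cut at about 5.5% in these data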;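 note: 100% = response to 3 µM Δ7-dafachronic acid high control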
DAX1 inh-1: DAX1 (NR0B1) inhibitors on StAR promoter, primary screen, cell-based, luminescence, SF-1 (NR5A1), full-length DAX-1 | HEK293T StAR-luciferase reporter, SF-1/DAX-1 repression relief | inhibition, % at 6.8 µM | actives 1.1% (n = 370,000) | AID 652010, 2013;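 active = inhibition above the mean over all tested compounds plus 3 SD, cut at about 3.6% in these data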;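 note: 0% = DAX-1 cells with DMSO and 100% = cells lacking DAX-1 with DMSO; higher inhibition means more luminescence from relief of DAX-1 repression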
hgDAF-12 ag: H. glycines DAF-12 receptor agonists, primary screen, cell-based, luminescence, HEK293, GAL4 fusion, UAS-luciferase. Nuclear hormone receptor DAF-12 (Heterodera glycines), GAL4 fusion. HEK293 GAL4-hgDAF12 UAS-luciferase reporter, agonist luminescence; normalized to butyrate control. activation, % at 6.8 µM. actives 1.8% (n = 370,000). AID 687014, 2013;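 active = activation above a cutoff set at the mean of all screened compounds plus 3 SD, cut at about 10% in these data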;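 note: 0% = DMSO wells and 100% = sodium butyrate wells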
DAX1 inh-2: DAX1 (NR0B1) inhibitors, primary screen, cell-based, HEK293, Gal4-DAX1, luciferase luminescence | HEK293 Gal4-DAX1 luciferase reporter | inhibition, % at 6.75 µM | actives 0.99% (n = 340,000);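 active = inhibition above the mean over all tested compounds plus 3 SD, cut at about 4.2% in these data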;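 note: 0% = DAX1-transfected cells with DMSO and 100% = empty-vector control cells with DMSO; inhibition shows as a rise in luminescence from relieved DAX1 repression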
Target sequence (P51843 207-470 limits assumed): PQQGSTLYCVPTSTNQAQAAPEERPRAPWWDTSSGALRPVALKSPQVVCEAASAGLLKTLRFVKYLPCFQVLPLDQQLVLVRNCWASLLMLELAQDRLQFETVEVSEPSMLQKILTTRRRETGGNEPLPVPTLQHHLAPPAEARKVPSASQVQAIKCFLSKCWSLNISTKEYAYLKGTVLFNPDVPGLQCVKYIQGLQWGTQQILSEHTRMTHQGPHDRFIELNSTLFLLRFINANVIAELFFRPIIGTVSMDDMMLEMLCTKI
ssDAF-12 act: S. stercoralis DAF-12 nuclear receptor activators, primary screen, cell-based, luminescence, HEK293, GRIP1 co-expression, lit1-tk-luc; Nuclear hormone receptor DAF-12 (Strongyloides stercoralis); HEK293 ssDAF-12/GRIP1 lit1-tk-luc reporter; % of 3 µM dafachronic acid response; activation, % at 6.8 µM; actives 1% (n = 370,000); AID 652126, 2013;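 active = activation above the mean over all tested compounds plus 3 SD, cut at about 0.9% in these data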;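 note: 0% = DMSO-only wells and 100% = 3 µM delta7-dafachronic acid wells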
Numbers without * were called inactive. An excerpt weighted towards active compounds, which were near 4.1% of everything screened.

For O=C(C/C=N/OCc1ccc(Cl)cc1Cl)c1ccccc1 the results were hcDAF12 agonist 2.7, DAX1 inh-1 0.6, hgDAF-12 ag 1.1, DAX1 inh-2 1.1 and ssDAF-12 act -1.1.
For CCCS(=O)(=O)N1CCN(C2CCC(C)CC2)CC1 (stereo unspecified) the results were hcDAF12 agonist -0.7, DAX1 inh-1 -0.8, hgDAF-12 ag -2.0, DAX1 inh-2 5.7* and ssDAF-12 act -1.7.
`COC(=O)C1CN(CC(C)C)CCS(=O)(=O)N1Cc1ccc(Cl)cc1` (stereo unspecified) gave hcDAF12 agonist -1.1, DAX1 inh-1 0.3, hgDAF-12 ag 0.3 and ssDAF-12 act -2.0.
Cc1ccc(NC(=O)N(C2=NCC(C)S2)c2ccccc2)cc1 (stereo unspecified) was read as hcDAF12 agonist 0.8, DAX1 inh-1 0.5, hgDAF-12 ag 6.6, DAX1 inh-2 1.6 and ssDAF-12 act -1.1.
CCN(CC)C(=O)c1ccc2c(c1)N(Cc1ccccc1)C(=O)CS2=O (stereo unspecified) was read as hcDAF12 agonist -1.5, DAX1 inh-1 0.4, hgDAF-12 ag -1.0, DAX1 inh-2 4.7* and ssDAF-12 act -0.9.
CC(=O)N1N=C(c2ccc(C)cc2)CC1c1ccc2c(c1)OCO2 (stereo unspecified) was read as hcDAF12 agonist 6.1*, DAX1 inh-1 1.4, hgDAF-12 ag 9.4, DAX1 inh-2 3.0 and ssDAF-12 act -0.4.
For CC(C)(C)OC(=O)N/N=C/c1cccc([N+](=O)[O-])c1 the results were hcDAF12 agonist 3.7, DAX1 inh-1 4.4*, hgDAF-12 ag 11.3*, DAX1 inh-2 1.9 and ssDAF-12 act 0.4.
For CC(=O)Nc1ccc(OC(=O)c2ccc(Br)c([N+](=O)[O-])c2)cc1 the results were hcDAF12 agonist -2.3, DAX1 inh-1 -0.1, hgDAF-12 ag -3.0, DAX1 inh-2 1.4 and ssDAF-12 act -1.1.
Screening COc1ccc(-c2noc(-c3ccc(Cl)cc3[N+](=O)[O-])n2)cc1OC returned hcDAF12 agonist 5.7*, DAX1 inh-1 0.9, hgDAF-12 ag 6.6, DAX1 inh-2 2.6 and ssDAF-12 act -0.7.
CCOC(=O)c1oc2ccc(CNCCO)c(Cl)c2c1C was read as hcDAF12 agonist 6.1*, DAX1 inh-1 2.8, hgDAF-12 ag 7.8, DAX1 inh-2 2.0 and ssDAF-12 act 0.1.
O=C(O)C(=O)/C(=C\c1cccc2ccccc12)c1ccc2ccccc2n1 was read as hcDAF12 agonist 2.2, DAX1 inh-1 0.9, hgDAF-12 ag 0.8, DAX1 inh-2 0.6 and ssDAF-12 act -0.5.
Screening COc1cc2c(cc1OC)C(c1ccccc1[N+](=O)[O-])N(C(C)=O)CC2 (stereo unspecified) returned hcDAF12 agonist -0.9, DAX1 inh-1 0.2, hgDAF-12 ag -0.5, DAX1 inh-2 -0.7 and ssDAF-12 act -1.5.
`O=C1N=c2ccccc2=C1c1c(O)n(-c2cccc(F)c2)[nH]c1=O` gave hcDAF12 agonist 2.4, DAX1 inh-1 0.0, hgDAF-12 ag -0.7, DAX1 inh-2 0.7 and ssDAF-12 act -0.5.
COc1ccccc1CNC(=O)C1CCC(=O)N(CCCN2CCCC2=O)C1 (stereo unspecified) was read as hcDAF12 agonist 1.4, DAX1 inh-1 -0.2, hgDAF-12 ag -1.1, DAX1 inh-2 1.8 and ssDAF-12 act -1.4.
Screening CC(OC(=O)c1cccnc1Cl)C(=O)Nc1ccc(S(N)(=O)=O)cc1 (stereo unspecified) returned hcDAF12 agonist -0.6, DAX1 inh-1 -0.3, hgDAF-12 ag 0.9, DAX1 inh-2 6.2* and ssDAF-12 act -2.1.
Screening COC(=O)[C@]12C[C@H](CC(=O)N3CCCCC3)C(=O)N(CCC3=CCCCC3)C1=C[C@H](C1CCCC1)O[C@@H]2C returned hcDAF12 agonist 0.4, DAX1 inh-1 1.0, hgDAF-12 ag 1.5 and ssDAF-12 act -1.1.
O=C(NCCc1ccccc1)c1c[nH]c2c(F)cccc2c1=O was read as hcDAF12 agonist 5.6*, DAX1 inh-1 0.2, hgDAF-12 ag 7.3, DAX1 inh-2 1.9 and ssDAF-12 act -0.2.
Screening CC(CNC(=O)CN1C(=O)COc2ccc(S(=O)(=O)N3CCCCC3)cc21)c1ccccc1 (stereo unspecified) returned hcDAF12 agonist -0.8, DAX1 inh-1 -0.3, hgDAF-12 ag -5.2, DAX1 inh-2 -0.8 and ssDAF-12 act -0.8.
`O=C(NCc1ccc(F)cc1)c1cc2c(s1)CCCC2` gave hcDAF12 agonist -2.6, DAX1 inh-1 -0.6, hgDAF-12 ag 4.1, DAX1 inh-2 7.0* and ssDAF-12 act -1.1.
Screening CCCCNS(=O)(=O)CC1NCc2cc(OC)ccc21 (stereo unspecified) returned hcDAF12 agonist -1.8, DAX1 inh-1 0.3, hgDAF-12 ag -0.2 and ssDAF-12 act -1.6.
For COC(=O)[C@]12C[C@H](CC(=O)N3CCCCC3)C(=O)N(Cc3ccccc3)C1=C[C@H](COCc1ccccc1)O[C@@H]2C the results were hcDAF12 agonist -3.1, DAX1 inh-1 0.0, hgDAF-12 ag -2.1 and ssDAF-12 act -1.3.
For Oc1ccccc1N=Cc1c(O)ccc2ccccc12 the results were hcDAF12 agonist 5.9*, DAX1 inh-1 -0.8, hgDAF-12 ag -2.6, DAX1 inh-2 -1.5 and ssDAF-12 act 0.9.
For COc1ccc(-c2nc3ncccn3c2Br)cc1 the results were hcDAF12 agonist 2.7, DAX1 inh-1 1.7, hgDAF-12 ag 10.7*, DAX1 inh-2 10.0* and ssDAF-12 act 0.5.
C/C(=N\NC(=S)Nc1cc(S(=O)(=O)N2CCOCC2)ccc1Cl)c1ccc(N2CCOCC2)cc1 was read as hcDAF12 agonist -1.9, DAX1 inh-1 -0.3, hgDAF-12 ag -2.3, DAX1 inh-2 -2.5 and ssDAF-12 act -1.6.
For CCCCOc1ccc(-c2cn3ccccc3n2)cc1[N+](=O)[O-] the results were hcDAF12 agonist 1.0, DAX1 inh-1 0.3, hgDAF-12 ag 10.8*, DAX1 inh-2 -1.3 and ssDAF-12 act -1.2.
For CCOC(=O)c1c(C)[nH]c(C(=O)COC(=O)CCSc2ccccc2)c1C the results were hcDAF12 agonist 6.3*, DAX1 inh-1 0.3, hgDAF-12 ag 8.9, DAX1 inh-2 0.7 and ssDAF-12 act 0.1.
Screening Cc1cc2c(cc3c(=O)n(CC(=O)NCCCN4CC(C)CC(C)C4)ncn32)s1 (stereo unspecified) returned hcDAF12 agonist 0.3, DAX1 inh-1 0.2, hgDAF-12 ag -1.5, DAX1 inh-2 -0.1 and ssDAF-12 act -0.8.
`Cc1ccc(NC(=O)C2CCCN(c3ncccn3)C2)cc1F` (stereo unspecified) gave hcDAF12 agonist 1.6, DAX1 inh-1 3.2, hgDAF-12 ag 12.2*, DAX1 inh-2 1.3 and ssDAF-12 act 0.8.
